For 36 molecules, outcome and AC50 results are on record in PubChem BioAssay (EPA / NIEHS).

Several values for one entry are separate records, joined by “and”; a condition that tells them apart may be missing. Equal entries are not always repeated. Activity calls are given as the source filed them. How the source made its calls: active means hit-call score of the fitted dose curve at least 0.9, where 1 is the maximum; inactive means score below 0.9.

The term AC50 denotes the midpoint of the concentration-response curve, whichever way the signal moves.

Read-out in the first assay: not listed separately
The assay is described as follows: BSK_MyoF_SRB: Viability Assessment in the BioMAP Diversity Plus: MyoF Assay (AID 2284267).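 Further: total protein by SRB absorbance in parallel cultures as cytotoxicity measure; cells assessed 24 h after compound addition.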 Particulars: primary human lung fibroblasts. An outline of the steps: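 Human lung fibroblasts dosed with chemical and assessed 24 h later for overt cytotoxicity in parallel cultures. Total protein quantified by sulforhodamine B staining (0.1% SRB after 10% TCA fixation), read at 560 nm, analysed in positive direction versus DMSO baseline.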
As to `COc1cc(OC)nc(NC(=O)NS(=O)(=O)c2ncccc2C(=O)N(C)C)n1`, the outcome was inactive.
In the case of `CCCCC(CC)CO[N+](=O)[O-]` (configuration not stated), the outcome was inactive.
For `Nc1ccc(-c2ccc(N)c(Cl)c2)cc1Cl`, the AC50 is 24.9 µM (active).
For the molecule `CC1(C)Cc2cccc(O)c2O1`, the result was inactive.
Same read-out and setting: with `COP(=S)(OC)Oc1cc(Cl)c(Cl)cc1Cl` the entry was “inactive”; with `ClC1=C(Cl)[C@]2(Cl)[C@H]3[C@H]([C@H]4C=C[C@H]3C4)[C@@]1(Cl)C2(Cl)Cl`, “inactive”.
The same measure, in the same setting: with `BrCCBr` the entry was “inactive”.
Turning to `Oc1c(I)cc(I)cc1I`, the AC50 was 18.2 µM (active).
Consider `OCc1ccco1`, for which the outcome was inactive.
In the case of `COP(=S)(OC)Oc1c(Cl)cc(C)cc1Cl`, the result was inactive.
As to `CCOC(=O)/C=C(C)/C=C/C[C@@H](C)CCCC(C)C`, the AC50 is 30.1 µM (active).
Consider `CCOP(=S)(OCC)SCCS(=O)(=O)CC`, for which the outcome was inactive.
The same measure, in the same setting: to `COC[C@H](C)N(C(=O)CCl)c1c(C)csc1C` belongs “inactive”; to `O=S(=O)(c1ccc(Cl)cc1)c1ccc(Cl)cc1`, “inactive”; to `CCCCCCCCC(=O)NCc1ccc(O)c(OC)c1`, “inactive”.
On the same count and under the same terms, to `O=C(O)C(F)(F)C(F)(F)C(F)(F)C(F)(F)C(F)(F)C(F)(F)F` belongs “inactive”; to `CC(=O)C(Cl)C(=O)N(C)C` (configuration not stated), “inactive”.
As to `CC(C)CCCCCCOC(=O)c1ccccc1C(=O)OCCCCCCC(C)C`, the outcome was inactive.
Regarding `C(=NC1CCCCC1)=NC1CCCCC1`, the AC50 is 7.2 µM (active).
Regarding `CCOP(=S)(OCC)Oc1ccc(S(C)=O)cc1` (configuration not stated), the outcome was inactive.
Same read-out and setting: with `COP(=S)(OC)Oc1ccc(Sc2ccc(OP(=S)(OC)OC)cc2)cc1` the entry was “inactive”.
On the same count and under the same terms, to `O=C(O)CCC(F)(C(F)(F)F)C(F)(F)F` belongs “inactive”; to `COC(=O)c1sccc1S(=O)(=O)NC(=O)Nc1nc(C)nc(OC)n1`, “inactive”.
On the same count and under the same terms, with `Oc1ccc(-c2ccccc2)cc1` the entry was “inactive”; with `CCNc1nc(NC(C)(C)C)nc(SC)n1`, “inactive”.
Take `CC(C)c1ccc(CO)cc1`: the outcome was inactive.
The same measure, in the same setting: to `COP(=S)(OC)Oc1ccc(S(=O)(=O)N(C)C)cc1` belongs “inactive”; to `NC(=S)Nc1ccccc1`, “inactive”.
Still for that read-out and setting: with `Nc1ncc([N+](=O)[O-])s1` the entry was “inactive”.
Same read-out and setting: with `Nc1cccc2ccccc12` the entry was “inactive”.
For the molecule `O=[N+]([O-])c1ccc2c3c(cccc13)CC2`, the outcome was inactive.
Same read-out and setting: with `O=Cc1cccc(Oc2ccccc2)c1` the entry was “inactive”; with `CCSC(C)CC1CC(=O)C(C(CC)=NOC/C=C/Cl)=C(O)C1` (configuration not stated), “inactive”.
Take `O=C(O)C(F)(F)C(F)(F)C(F)(F)C(F)(F)C(F)(F)C(F)(F)C(F)(F)C(F)(F)C(F)(F)C(F)(F)F`: the half-maximal activity concentration (AC50) was 5.01 µM (active) and 5.05 µM (active).
As to `ClC(Cl)=C(Cl)C(Cl)=C(Cl)Cl`, the outcome was inactive.
`O=C(OC1CCCCC1)c1ccccc1C(=O)OC1CCCCC1`: the AC50 is 13.3 µM (active).

Read-out in another assay: Matrix Metallopeptidase 1 (MMP1), MMP1 (gene 4312)
The assay is described as follows: BSK_MyoF_MMP1: BioMAP Diversity Plus: MyoF Assay for Matrix Metallopeptidase 1 (MMP1) Biomarker Activity (AID 2284268). Particulars: primary human lung fibroblasts. Put shortly:
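Cells: human lung fibroblasts. Exposure: 24 h chemical dosing. Detection: ELISA for MMP1. Analysis: upward fitting against DMSO negative control.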
Turning to `COc1cc(OC)nc(NC(=O)NS(=O)(=O)c2ncccc2C(=O)N(C)C)n1`, the outcome was inactive.
Take `CCCCC(CC)CO[N+](=O)[O-]` (configuration not stated): the AC50 is 31.6 µM (active).
On the same count and under the same terms, to `Nc1ccc(-c2ccc(N)c(Cl)c2)cc1Cl` belongs 7.38 µM (active).
In the case of `CC1(C)Cc2cccc(O)c2O1`, the outcome was inactive.
On to `COP(=S)(OC)Oc1cc(Cl)c(Cl)cc1Cl`, for which the AC50 is 20 µM (active).
Still for that read-out and setting: to `ClC1=C(Cl)[C@]2(Cl)[C@H]3[C@H]([C@H]4C=C[C@H]3C4)[C@@]1(Cl)C2(Cl)Cl` belongs 20 µM (active).
Regarding `BrCCBr`, the result was inactive.
Turning to `Oc1c(I)cc(I)cc1I`, the AC50 was 5.11 µM (active).
On to `OCc1ccco1`, for which the outcome was inactive.
The same measure, in the same setting: to `COP(=S)(OC)Oc1c(Cl)cc(C)cc1Cl` belongs “inactive”.
Consider `CCOC(=O)/C=C(C)/C=C/C[C@@H](C)CCCC(C)C`, for which the AC50 was 20 µM (active).
Take `CCOP(=S)(OCC)SCCS(=O)(=O)CC`: the outcome was inactive.
The same measure, in the same setting: to `COC[C@H](C)N(C(=O)CCl)c1c(C)csc1C` belongs “inactive”; to `O=S(=O)(c1ccc(Cl)cc1)c1ccc(Cl)cc1`, “inactive”; to `CCCCCCCCC(=O)NCc1ccc(O)c(OC)c1`, “inactive”.
Turning to `O=C(O)C(F)(F)C(F)(F)C(F)(F)C(F)(F)C(F)(F)C(F)(F)F`, the result was inactive.
`CC(=O)C(Cl)C(=O)N(C)C` (configuration not stated): the result was inactive.
For `CC(C)CCCCCCOC(=O)c1ccccc1C(=O)OCCCCCCC(C)C`, the outcome was inactive.
Turning to `C(=NC1CCCCC1)=NC1CCCCC1`, the AC50 was 4.75 µM (active).
With `CCOP(=S)(OCC)Oc1ccc(S(C)=O)cc1` (configuration not stated), the result was inactive.
As to `COP(=S)(OC)Oc1ccc(Sc2ccc(OP(=S)(OC)OC)cc2)cc1`, the AC50 was 7.48 µM (active).
For `O=C(O)CCC(F)(C(F)(F)F)C(F)(F)F`, the outcome was inactive.
Turning to `COC(=O)c1sccc1S(=O)(=O)NC(=O)Nc1nc(C)nc(OC)n1`, the result was inactive.
Take `Oc1ccc(-c2ccccc2)cc1`: the outcome was inactive.
`CCNc1nc(NC(C)(C)C)nc(SC)n1`: the AC50 is 31.5 µM (active).
With `CC(C)c1ccc(CO)cc1`, the result was inactive.
For `COP(=S)(OC)Oc1ccc(S(=O)(=O)N(C)C)cc1`, the outcome was inactive.
The same measure, in the same setting: with `NC(=S)Nc1ccccc1` the entry was “inactive”; with `Nc1ncc([N+](=O)[O-])s1`, “inactive”.
Regarding `Nc1cccc2ccccc12`, the AC50 is 20 µM (active).
The same measure, in the same setting: with `O=[N+]([O-])c1ccc2c3c(cccc13)CC2` the figure was 20 µM (active).
Take `O=Cc1cccc(Oc2ccccc2)c1`: the result was inactive.
Same read-out and setting: with `CCSC(C)CC1CC(=O)C(C(CC)=NOC/C=C/Cl)=C(O)C1` (configuration not stated) the entry was “inactive”; with `O=C(O)C(F)(F)C(F)(F)C(F)(F)C(F)(F)C(F)(F)C(F)(F)C(F)(F)C(F)(F)C(F)(F)C(F)(F)F`, “inactive”.
Same read-out and setting: with `ClC(Cl)=C(Cl)C(Cl)=C(Cl)Cl` the entry was “inactive”.
As to `O=C(OC1CCCCC1)c1ccccc1C(=O)OC1CCCCC1`, the AC50 was 5.69 µM (active).
